Assay outcomes (PubChem)
In the library only some 3.9% were active in any assay of this set; here they are far more common.
VDR inhibitor = Inhibitors of the vitamin D receptor (VDR): qHTS. Vitamin D3 receptor (Homo sapiens), P11473. VDR-SRC2-3 peptide fluorescence polarization, 2 h. Potency, µM, without a hit: max response, negative = inhibition, actives largely listed as inhibitors. actives 0.93% (n = 400,000). AID 504847, 2011; further: on the % scale 0 is the no-effect control and ±100 the full control effect
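Signal is fluorescence polarization, reporting how far test compounds block the interaction of VDR with the SRC2-3 coregulator peptide after a 2 h room-temperature incubation.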
PLK1 PBD inh = qHTS for Inhibitors of PLK1-PDB (polo-like kinase 1 - polo-box domain): Primary Screen. Serine/threonine-protein kinase PLK1 (Homo sapiens), P53350. Plk1 PBD binding of FITC phosphopeptide, fluorescence polarization. Potency, µM, without a hit: max response, negative = inhibition, hits mostly inhibitors. actives 2.8% (n = 360,000). AID 720504, 2013; further: series mostly up to about 57 µM; on the % scale 0 is the no-effect control and ±100 the full control effect; nearly all actives have a fitted effect of over 65% in size
BRCA1 expr up = qHTS Assay to Identify Small Molecule Activators of BRCA1 Expression | MCF7-BRCA1-FFLuc reporter, luminescence, 48 h; response scale: scaled: vehicle 0%, 10 µM genistein 100% | Potency, µM (highest dose often 46.1 µM), for the others: top-dose activation, most hits filed as activators | actives 1.1% (n = 380,000) | AID 624202, 2012; further: nearly all actives have a fitted effect of over 80% in size
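MCF7 cells carrying a BRCA1-firefly luciferase reporter (2000 cells/well, phenol-red free MEM) were attached for 2 h at 37 °C, then given compounds for 48 h. Luminescence was read 15 min after luciferase reagent; activity normalized to genistein (10 microM) and DMSO.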
Tb PFK block = qHTS Assay to Find Inhibitors of T. brucei phosphofructokinase; actives 0.17% (n = 330,000); Potency, µM (top dose mostly 57.5 µM), for the others: top-dose activity, negative = inhibition, most hits filed as inhibitors; T. brucei PFK, ADP-Glo luminescence; AID 485367, 2010; ATP-dependent 6-phosphofructokinase (Trypanosoma brucei brucei), O15648;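 further: 0% = uninhibited 1x PFK enzyme wells and -100% = no-enzyme wells; nearly all actives have a fitted effect of over 60% in size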
Target sequence (O15648 whole entry, looked up): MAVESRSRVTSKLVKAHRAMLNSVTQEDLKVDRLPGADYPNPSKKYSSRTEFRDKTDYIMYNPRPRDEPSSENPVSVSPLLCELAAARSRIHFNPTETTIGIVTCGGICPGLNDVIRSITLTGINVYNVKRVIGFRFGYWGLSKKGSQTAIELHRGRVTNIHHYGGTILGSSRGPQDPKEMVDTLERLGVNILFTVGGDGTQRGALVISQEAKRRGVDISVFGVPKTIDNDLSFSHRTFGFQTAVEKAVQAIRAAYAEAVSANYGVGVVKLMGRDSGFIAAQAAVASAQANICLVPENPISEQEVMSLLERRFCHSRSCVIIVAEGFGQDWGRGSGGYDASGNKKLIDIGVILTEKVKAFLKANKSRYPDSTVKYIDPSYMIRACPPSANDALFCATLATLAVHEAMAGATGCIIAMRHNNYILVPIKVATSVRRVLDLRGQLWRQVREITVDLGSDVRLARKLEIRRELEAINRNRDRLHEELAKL
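1.25 nM PFK with 0.5 mM F6P and 0.1 mM ATP in 0.1 M TEA pH 8.0, 5 mM MgCl2, incubated 45 min at room temperature; ADP measured by ADP-Glo luminescence; compounds titrated up to 57 uM.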
* = called active by the depositor; u = inconclusive; x = no result given; ! = repeats disagree. The call rests on the fitted dose curve; in most records, active means well fitted curve in the direction sought with a large enough effect; inconclusive means small, poorly fitted or top-dose-only effect, or another doubt; inactive means no such curve, though single readings can be large; an effect the other way counts as inactive or inconclusive. Potency means the concentration at half of the fitted maximal effect.

SMILES | VDR inhibitor | PLK1 PBD inh | BRCA1 expr up | Tb PFK block
O=C(O)CSc1nc2ccccc2[nH]1 | u | 26.7µM* | -20.2% | -1.4%
Cc1ccccc1-n1c(C)cc(/C=C(\C#N)C(=O)NCC2CCCO2)c1C (centres undefined) | 9.0% | -8.9% | 14.1µM* | 4.0%
CCCCc1nc2cc(C(=O)N3CCCCC3C(=O)OC)ccc2o1 (centres undefined) | u | 26.7µM* | 66.0% | 0.7%
COC(=O)c1ccc(COC(=O)c2ccc(N(C)C)cc2)cc1 | -5.0% | 3.8% | 5.01µM* | 1.1%
c1ccc(OCC2CCNCC2)nc1 | 4.5% | -8.7% | -3.0% | -1.6%
CCC(C)N1C(=O)S/C(=C/c2ccc(N3CCOCC3)cc2C)C1=O (centres undefined) | 1.5% | 7.4% | 8.91µM* | 0.0%
CC1CCN(S(=O)(=O)c2ccc3c(c2)N(CC(=O)Nc2ccc(F)c(Cl)c2)C(=O)CO3)CC1 | 11.6% | x | x | x
COc1ccccc1N(CC(=O)NC(C)(C)C)S(=O)(=O)c1cccs1 | u | 26.7µM* | -3.1% | -3.6%
Nc1ccc(N2CCOCC2)c(Cl)c1 | 6.3% | 23.8µM* | 16.6% | -3.0%
O=[N+]([O-])c1ccc(NN=Cc2ccco2)nc1 | -0.9% | -0.8% | 10µM* | x
COCC(=O)Nc1sc2c(c1C(=O)OC)CCC(C)C2 (centres undefined) | 4.3% | -4.7% | -21.6% | -0.2%
O=C1NC[C@@H](CCCCN2CCN(CCc3ccc(O)cc3)C(=O)C2=O)N(CCC2CCCCC2)C1=O | x | 0.7% | 17.4% | x
COc1cc(/C=C2/C(=O)NN(c3ccccc3)C2=O)cc(Br)c1O | u | -7.6% | -6.3% | 12.9%
COc1ccc(N(C)C(=O)Nc2ccc3nsnc3c2)cc1 | -12.4% | -8.0% | 25.7% | -3.7%
c1ccc(-c2ccc(OCCOCCn3cncn3)cc2)cc1 | -5.7% | -10.1% | 7.08µM* | 5.3%
CC1N=C2c3ccccc3N=C(SCC(=O)NCc3ccc(Cl)cc3)N2C1=O (centres undefined) | 9.2% | x | x | x
CCC(=S)/C=C1\Sc2ccccc2N1CCCS(=O)(=O)O | 70.8µM* | u | 7.5% | -6.3%
COC(=O)[C@]12CCCCC=C1N(CCC1=CCCCC1)C(=O)[C@H](CC(=O)NCCC(C)C)C2 | x | -6.3% | -37.5% | x
CC(C)CN(CC(C)C)C(=O)c1cccc(S(=O)(=O)N2CCc3ccccc32)c1 | 30.8% | 23.8µM* | -43.9% | 14.4%
CN(C)c1cccc2c(/C=N/O)ccc(N(C)C)c12 | 1.6% | -15.9% | 0.4% | -0.9%
CCCc1[nH][nH]c(=O)c1C(c1ccc(Br)cc1)C(C#N)C#N (centres undefined) | 79.4µM* | 5.97µM* | -25.5% | -0.7%
O=[N+]([O-])c1cc(Br)c(Nc2ccccc2)c([N+](=O)[O-])c1 | u | 29.9µM* | -88.9% | -4.5%
COc1ccc(F)cc1S(=O)(=O)NCC(c1ccco1)N1CCc2ccccc2C1 (centres undefined) | -1.9% | 0.8% | -15.5% | 0.2%
CC1CC(C)(C)NC(=S)S1 (centres undefined) | 5.1% | 23.8µM* | 18.5% | -3.0%
Cc1cccc(NC(=O)c2ccc3nccnc3c2)n1 | -6.9% | -11.1% | 12.6µM* | 13.6%
SMILES | VDR inhibitor | PLK1 PBD inh | BRCA1 expr up | Tb PFK block
O=C(CS(=O)c1ccc(C(F)(F)F)cc1[N+](=O)[O-])Oc1ccccc1 (centres undefined) | 0.2% | 26.7µM* | -83.9% | 3.0%
O=C(CCN1C(=O)C2C3CC(C(Br)C3Br)C2C1=O)OCC(=O)c1ccccc1 (centres undefined) | u | 26.7µM* | 6.7% | -0.2%
Cc1nc(-c2ccc(NC(=O)CC(C)C)cc2)cs1 | -12.4% | u | 2.24µM* | -1.0%
CCCCC[C@@H](/C=C/C1C(=O)C=C[C@H]1C/C=C\CCCC(=O)OC)OC(C)=O (some centres undefined) | 10µM* | -22.0% | -46.5% | x
COC(=O)c1cnc2ccccc2n1 | 5.5% | -0.8% | -32.6% | -2.2%
O=C(O)CN1C(=O)/C(=C/c2ccc(N3CCCCC3)o2)SC1=S | u | -5.9% | -17.7% | -14.4%
Cc1ncc(C[n+]2csc(CCO)c2C)c(N)n1 | 1.1% | -10.5% | 0.0% | -4.5%
COc1ccc(OCC(=O)NCCc2c[nH]c3ccccc23)cc1 | -9.7% | -9.7% | -25.2% | -4.1%
O=C(N/N=C/c1ccc(-c2ccc(S(=O)(=O)Nc3ncccn3)cc2)o1)c1cc2ccccc2cc1O | 2.8% | 26.7µM* | -26.8% | -7.4%
